HCMV antiviral: human cytomegalovirus inhibition | AID 1259415 | HFF cells, HCMV-luciferase reporter, 72 h; hits give low values | activity change, negative = inhibition, % at 57.5 µM | hit rate 4.5% among 410,000; in the data active means activity change below about -60%; inconclusive means no clear call, values can overlap the other calls; inactive means above about -39%
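Two compound doses tested in HFFs infected with HCMV-luciferase, MOI 1 PFU/cell, 72 h at 37C. Lysate luminescence read with OneGlo; data normalized against buffer-only and 10uM Salinomycin inhibitor controls.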
FMDV inh: blocks foot and mouth disease virus; AID 1159524; Potency, µM (titrated, usually from 57.9 µM), hits mostly inhibitors; FMDV antiviral cell-based qHTS; hit rate 1.2% among 410,000; calls by dose curve; tested in HEK293T cells; further: read-out not given here; nearly all actives have a fitted effect of over 45% in size
LASV entry inh: blocks Lassa virus binding to or entry into cells; Potency, µM (doses to about 37.9 µM), hits mostly inhibitors; Lassa virus pseudotype entry inhibition, cell reporter; hit rate 1.2% among 300,000; calls by dose curve; tested in HEK293 cells; further: nearly all actives have a fitted effect of over 50% in size
Marburg entry inh: blocks Marburg virus binding to or entry into cells | hit rate 1.8% among 300,000 | Marburg virus pseudotyped entry inhibition, cell reporter | Potency, µM (titrated, usually from 37.8 µM), usual class: inhibitors; calls by dose curve; tested in HEK293 cells
Large screens that a line does not name were inactive. Shown are actives, neighbours in structure and some others; about 6.2% of the full set was active somewhere.

CC1(C(=O)NCCc2ccccc2)Cc2c(-c3ccccc3)ccnc2O1 (centres undefined)	none (no result: LASV entry inh, Marburg entry inh)
COc1ccc(NC(=O)C2CCN(S(=O)(=O)c3c(C)noc3/C=C/c3ccco3)CC2)cc1	HCMV antiviral -66.8
Cc1ccc(OCCN2CCCC2)cc1	none (no result: LASV entry inh, Marburg entry inh)
CCOC(=O)NC1CCc2cc(OC)c(OC)c(OC)c2-c2ccc(SC)c(=O)cc21 (centres undefined)	HCMV antiviral -72, LASV entry inh inconclusive, Marburg entry inh inconclusive
CCc1ccc(-c2nc(CSCC(=O)N3CCN(c4ccc(F)cc4)CC3)c(C)o2)cc1	HCMV antiviral -80, FMDV inh inconclusive
CN[C@H]1CCc2cc(OC)c(OC)c(OC)c2-c2ccc(N[C@@H]3CCCCNC3=O)c(=O)cc21	none (no result: HCMV antiviral, LASV entry inh, Marburg entry inh)
C#CC(C)(C)NS(=O)(=O)c1cc(-c2nnc(Nc3ccc(C)cc3)c3ccccc23)ccc1C	HCMV antiviral -87, LASV entry inh inconclusive, Marburg entry inh inconclusive
Cc1ccc(CSC(Nc2ccc(F)cc2)=C(C#N)C#N)cc1	HCMV antiviral -100, LASV entry inh 13µM, Marburg entry inh inconclusive
O=C(CSc1nnnn1-c1ccc(Cl)cc1)NNC(=O)c1ccc([N+](=O)[O-])cc1	none
COc1ccc(-c2cn(-c3ccccc3)nc2CO)cc1	Marburg entry inh inconclusive
COc1cccc(NC(=O)CC(=O)c2ccc([N+](=O)[O-])cc2)c1	none (no result: LASV entry inh, Marburg entry inh)
Cc1nn(Cc2ccccc2)c(Cl)c1C(=O)OCC(=O)Nc1cccc2ccccc12	Marburg entry inh inconclusive
O=C(COc1ccc([N+](=O)[O-])cc1)N(Cc1ccccc1)Cc1ccccc1	none
Cc1c(C(=O)N2CCCCCC2)c(S(=O)(=O)NCc2ccc(Br)cc2)c(C)n1C	none (no result: Marburg entry inh)
COc1cc(NC(=O)C2=C(N3CCOCC3)/C(=C\c3ccc(N(C)C)cc3)CCC2)cc(OC)c1OC	HCMV antiviral -91, FMDV inh inconclusive, LASV entry inh inconclusive, Marburg entry inh inconclusive
CC1=C(C(=O)N(C(C)C)C(C)C)CC(CC(=O)NC2CCCCC2)C(=O)N1Cc1ccc(C(C)(C)C)cc1 (centres undefined)	HCMV antiviral -88 (no result: LASV entry inh, Marburg entry inh)
COc1cccc(-c2nnc3n2N=C(C(C)(C)C)CS3)c1	HCMV antiviral -98
O=C(CN1C(=O)C2CCCCN2C(=O)c2ccccc21)N1CCCc2ccccc21 (centres undefined)	LASV entry inh inconclusive
CN(Cc1ccc(F)cc1)C(=O)c1cccc(S(=O)(=O)N2CCN(c3ccc(F)cc3)CC2)c1	FMDV inh inconclusive, LASV entry inh inconclusive, Marburg entry inh inconclusive
Cc1ccc(-c2cc(C(=O)Nc3c(C#N)cnn3C)no2)cc1	none
Cc1cccc(N2CCN(C(=O)NC(C)c3ccc(F)c(F)c3)CC2)c1C (centres undefined)	LASV entry inh inconclusive, Marburg entry inh inconclusive
Cc1ccc(C(=O)N/C(=C\c2ccc(-c3ccc(Cl)cc3)o2)C(=O)NCCCN(C)C)cc1	HCMV antiviral -72, LASV entry inh inconclusive, Marburg entry inh 6.3µM
COc1cc(C2C(C#N)=C(N)Oc3cc(O)ccc32)cc(OC)c1OC (centres undefined)	HCMV antiviral -89, LASV entry inh inconclusive, Marburg entry inh 1.8µM (no result: FMDV inh)
COc1ccc(NC(=O)C(C)N(c2ccccc2)S(C)(=O)=O)cc1 (centres undefined)	none
O=C(Nc1ncc(Cc2cccc(Cl)c2)s1)c1cccs1	LASV entry inh 8.9µM, Marburg entry inh 10µM
COc1cccc(NC(=O)C2CCN(S(=O)(=O)c3ccc4[nH]c5c(c4c3)CCCCC5)CC2)c1	HCMV antiviral inconclusive (no result: Marburg entry inh)
Cn1c(C(=O)N2CCCC(C(=O)N3CCN(c4ccccc4)CC3)C2)cc2sccc21 (centres undefined)	FMDV inh inconclusive, Marburg entry inh inconclusive (no result: LASV entry inh)
Cc1nc(N)nc(Cl)c1Cc1ccc(Cl)cc1	HCMV antiviral -61.2, Marburg entry inh inconclusive
CN1CCCN(c2ncnc3scc(-c4ccc(F)cc4)c23)CC1	none (no result: LASV entry inh, Marburg entry inh)
CN(C)c1ccc(P(=O)(Nc2cccc(C(F)(F)F)c2)N2CCOCC2)c(NC(=O)c2cccs2)c1 (centres undefined)	none
NC(COCc1ccccc1)c1csc(NC(=O)Nc2cccc(C(F)(F)F)c2)n1 (centres undefined)	HCMV antiviral -100 (no result: LASV entry inh, Marburg entry inh)
Cc1ccc2c(c1)C1CN(C)CCC1N2Sc1ccccc1[N+](=O)[O-] (centres undefined)	FMDV inh inconclusive, LASV entry inh 7.1µM, Marburg entry inh inconclusive
COc1ccc(NC(=O)c2cc(N3C(=O)C4C5CCC(C5)C4C3=O)ccc2Cl)c(OC)c1 (centres undefined)	none
CSc1ccccc1NC(=O)c1cccnc1	none
CCCS(=O)(=O)N1CCC(n2c(C)nc3cccnc32)CC1	none (no result: Marburg entry inh)
Cc1ccc2occ(/C=N/NC(=O)[C@@H](N)Cc3ccccc3)c(=O)c2c1	HCMV antiviral -84
CC(C)OCCCNC(=O)c1ccc(NC(=O)C2CCCO2)cc1 (centres undefined)	Marburg entry inh inconclusive
Cc1ccc(-c2cc(C(=O)NC3CCCC3)no2)cc1	Marburg entry inh 10µM
CCOc1ccc(NC(=O)c2c(NC(=O)c3ccccc3F)sc3c2CCC3)cc1	none (no result: Marburg entry inh)
Cc1nc(N2CCN(S(=O)(=O)c3ccccc3C#N)CC2)c2c(-c3ccccc3)csc2n1	HCMV antiviral -73.8, FMDV inh inconclusive (no result: LASV entry inh, Marburg entry inh)
Cc1ccc(-c2nc3ccccn3c2Nc2ccccc2C)s1	none

Screens from PubChem.
